From the supplement of paper PMC8728848
The entries come from a sample that favours the strongest signals as a whole.

Columns and labels:
Test in all cases: glycan array binding signal (z-score within array); higher = stronger binding
Settings in all cases: glycan notation: IUPAC condensed, linker removed
Fuc(a1-2)Gal = biological target: Fuc(a1-2)Gal
In short: (§1)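 Arrays were curated from the Consortium for Functional Glycomics database, 3228 in total, and kept only where the protein sequence was available. Binding is expressed as a within-array Z-score. This score was averaged across arrays of the same protein sequence at different concentrations or buffers and across linkers, and negative values can be read as non-binding.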

[1] = biological target: Fuc(a1-2)Gal(b1-3)GlcNAc(b1-3)GalNAc
In short: as §1

[2] = biological target: Fuc(a1-2)Gal(b1-4)GlcNAc(b1-3)[Fuc(a1-3)[Gal(b1-4)]GlcNAc(b1-6)]Gal(b1-4)Glc
In short: as §1

[3] = biological target: Fuc(a1-2)[Gal(a1-3)]Gal(b1-4)Glc
In short: as §1

[4] = biological target: Fuc(a1-2)[GalNAc(a1-3)]Gal
In short: as §1

[5] = biological target: Fuc(a1-2)[GalNAc(a1-3)]Gal(b1-3)GlcNAc(b1-2)Man(a1-3)[Fuc(a1-2)[GalNAc(a1-3)]Gal(b1-3)GlcNAc(b1-2)Man(a1-6)]Man(b1-4)GlcNAc(b1-4)[Fuc(a1-6)]GlcNAc
In short: as §1

[6] = biological target: Fuc(a1-2)[GalNAc(a1-3)]Gal(b1-4)GlcNAc(b1-2)Man(a1-3)[Fuc(a1-2)[GalNAc(a1-3)]Gal(b1-4)GlcNAc(b1-2)Man(a1-6)]Man(b1-4)GlcNAc(b1-4)[Fuc(a1-6)]GlcNAc
In short: as §1

[7] = biological target: Fuc(a1-2)[GalNAc(a1-3)]Gal(b1-4)[Fuc(a1-3)]GlcNAc
In short: as §1

[8] = biological target: Fuc(a1-2)[GalNAc(a1-3)]Gal(b1-4)[Fuc(a1-3)]GlcNAc(b1-3)GalNAc
In short: as §1

[9] = biological target: Fuc(a1-3)[GalNAc(b1-4)]GlcNAc
In short: as §1

[10] = biological target: Gal(a1-3)Gal(b1-3)GlcNAc(b1-2)Man
In short: as §1

[11] = biological target: Gal(a1-3)Gal(b1-3)GlcNAc(b1-6)GalNAc
In short: as §1

[12] = biological target: Gal(a1-3)Gal(b1-4)[Fuc(a1-3)]GlcNAc
In short: as §1

Gal(a1-3)GalNAc = biological target: Gal(a1-3)GalNAc
In short: as §1

[13] = biological target: Gal(a1-3)[Gal(a1-4)]Gal(b1-4)GlcNAc
In short: as §1

Gal(a1-4)Gal(b1-4)Glc = biological target: Gal(a1-4)Gal(b1-4)Glc
In short: as §1

[14] = biological target: Gal(b1-3)GalNAc(a1-3)[Fuc(a1-2)]Gal(b1-4)Glc
In short: as §1

[15] = biological target: Gal(b1-3)GalNAc(b1-4)Gal(b1-4)Glc
In short: as §1

[16] = biological target: Gal(b1-3)GlcNAc(b1-3)Gal(b1-3)GlcNAc
In short: as §1

[17] = biological target: Gal(b1-3)GlcNAc(b1-3)Gal(b1-4)GlcNAc(b1-3)Gal(b1-4)GlcNAc(b1-2)[Gal(b1-3)GlcNAc(b1-3)Gal(b1-4)GlcNAc(b1-3)Gal(b1-4)GlcNAc(b1-6)]Man(a1-6)[Gal(b1-3)GlcNAc(b1-3)Gal(b1-4)GlcNAc(b1-3)Gal(b1-4)GlcNAc(b1-2)Man(a1-3)]Man(b1-4)GlcNAc(b1-4)[Fuc(a1-6)]GlcNAc
In short: as §1

[18] = biological target: Gal(b1-3)GlcNAc(b1-6)Gal(b1-4)GlcNAc
In short: as §1

Gal(b1-4)Glc6S = biological target: Gal(b1-4)Glc6S
In short: as §1

[19] = biological target: Gal(b1-4)GlcNAc(b1-2)Man(a1-3)[Gal(b1-4)GlcNAc(b1-2)Man(a1-6)][Gal(b1-4)GlcNAc(b1-4)]Man(b1-4)GlcNAc(b1-4)[Fuc(a1-6)]GlcNAc
In short: as §1

[20] = biological target: Gal(b1-4)GlcNAc(b1-6)Gal(b1-4)GlcNAc
In short: as §1

[21] = biological target: Gal3S(b1-4)[Fuc(a1-3)]Glc6S
In short: as §1

Gal6P(b1-4)GlcNAc = biological target: Gal6P(b1-4)GlcNAc
In short: as §1

Gal6S(b1-3)GlcNAc = biological target: Gal6S(b1-3)GlcNAc
In short: as §1

Gal6S(b1-4)Glc = biological target: Gal6S(b1-4)Glc
In short: as §1

GalNAc(a1-3)GalNAc = biological target: GalNAc(a1-3)GalNAc
In short: as §1

[22] = biological target: GalNAc(b1-3)Gal(a1-4)Gal(b1-4)GlcNAc
In short: as §1

GalNAc(b1-4)GlcNAc = biological target: GalNAc(b1-4)GlcNAc
In short: as §1

GlcA(b1-3)GlcNAc = biological target: GlcA(b1-3)GlcNAc
In short: as §1

[23] = biological target: GlcNAc(a1-3)Gal(b1-4)GlcNAc
In short: as §1

[24] = biological target: GlcNAc(b1-3)Gal(b1-4)GlcNAc(b1-3)Gal(b1-4)GlcNAc(b1-2)Man(a1-3)[GlcNAc(b1-3)Gal(b1-4)GlcNAc(b1-3)Gal(b1-4)GlcNAc(b1-2)Man(a1-6)]Man(b1-4)GlcNAc(b1-4)GlcNAc
In short: as §1

[25] = biological target: GlcNAc(b1-3)Gal(b1-4)GlcNAc(b1-3)Gal(b1-4)GlcNAc(b1-3)Gal(b1-4)GlcNAc(b1-2)Man(a1-3)[GlcNAc(b1-3)Gal(b1-4)GlcNAc(b1-3)Gal(b1-4)GlcNAc(b1-3)Gal(b1-4)GlcNAc(b1-2)Man(a1-6)]Man(b1-4)GlcNAc(b1-4)GlcNAc
In short: as §1

[26] = biological target: GlcNAc(b1-4)[GlcNAc(b1-6)]GalNAc
In short: as §1

GlcNAc(b1-6)GalNAc = biological target: GlcNAc(b1-6)GalNAc
In short: as §1

[27] = biological target: Neu5Ac(a2-3)Gal(b1-3)GlcNAc(b1-2)Man(a1-3)[GlcNAc(b1-4)][Neu5Ac(a2-3)Gal(b1-3)GlcNAc(b1-2)Man(a1-6)]Man(b1-4)GlcNAc(b1-4)GlcNAc
In short: as §1

[28] = biological target: Neu5Ac(a2-3)Gal(b1-4)GlcNAc(b1-2)[Neu5Ac(a2-3)Gal(b1-4)GlcNAc(b1-6)]Man(a1-6)[Neu5Ac(a2-3)Gal(b1-4)GlcNAc(b1-2)Man(a1-3)][GlcNAc(b1-4)]Man(b1-4)GlcNAc(b1-4)GlcNAc
In short: as §1

[29] = biological target: Neu5Ac(a2-3)Gal(b1-4)GlcNAc(b1-3)Gal(b1-4)GlcNAc(b1-3)Gal(b1-4)GlcNAc
In short: as §1

[30] = biological target: Neu5Ac(a2-3)Gal(b1-4)GlcNAc(b1-3)Gal(b1-4)[Fuc(a1-3)]GlcNAc
In short: as §1

[31] = biological target: Neu5Ac(a2-3)Gal(b1-4)[Fuc(a1-3)]GlcNAc(b1-6)[Neu5Ac(a2-3)Gal(b1-3)]GalNAc
In short: as §1

[32] = biological target: Neu5Ac(a2-3)[GalNAc(b1-4)]Gal(b1-4)GlcNAc
In short: as §1

[33] = biological target: Neu5Ac(a2-6)Gal(b1-4)GlcNAc(b1-2)Man(a1-3)[Neu5Ac(a2-6)Gal(b1-4)GlcNAc(b1-2)Man(a1-6)]Man(b1-4)GlcNAc(b1-4)GlcNAc
In short: as §1

[34] = biological target: Neu5Ac(b2-6)Gal(b1-4)GlcNAc
In short: as §1

[35] = biological target: Neu5Ac9Ac(a2-6)Gal(b1-4)GlcNAc
In short: as §1

B1: AT3G09350(27) (Arabidopsis thaliana), Q84J81 (protein)
chain: MAKDGPNWDGLLKWSLSHADGTRPTRQLSEEDRKWFMEAMQSQTVDVVKRMKEITLVMQTPEQVLVEHGVTPEDIQDLLDELQEHVESIDMANDLHSIGGLVPLLSFLKNSHANIRAKAADVVSTIVQNNPRSQELVMETNALESLLSNFTSDTDIHARTQALGAISSLIRHNKPGVTAFKLANGYAGLRDALASDSVRFQRKALNLLQYLLQEDDSDRSIATGLGFPRVMMHLASSDDAEIREAALRGLLELSREKNDGSSSIDKSDEKLRQLLEERIKGITLMSQEDLETVKEERQLVDLLWSICYNEPSSLREKGLVVLPGEDALPPDVASKLFEPPLRASAANRNATEKKDEPMKLLGP
B1 was tested, and the “glycan array binding signal (z-score)” value (Fuc(a1-2)Gal) was -0.113, the “glycan array binding signal (z-score)” value [1] was 0.676 and the “glycan array binding signal (z-score)” value [2] was -0.595. For the same binder, the “glycan array binding signal (z-score)” value [3] was 2.16, the “glycan array binding signal (z-score)” value [4] was -0.506 and the “glycan array binding signal (z-score)” value [5] was -0.677. The “glycan array binding signal (z-score)” value [6] was 0.007, the “glycan array binding signal (z-score)” value [7] was 0.498 and the “glycan array binding signal (z-score)” value [8] was 5.85. For the same binder, the “glycan array binding signal (z-score)” value [9] was 3.56, the “glycan array binding signal (z-score)” value [10] was 0.248 and the “glycan array binding signal (z-score)” value [11] was -0.449. For the same binder, the “glycan array binding signal (z-score)” value [12] was -0.122, the “glycan array binding signal (z-score)” value (Gal(a1-3)GalNAc) was 2.5 and the “glycan array binding signal (z-score)” value [13] was 8.94. For the same binder, the “glycan array binding signal (z-score)” value (Gal(a1-4)Gal(b1-4)Glc) was 2.11, the “glycan array binding signal (z-score)” value [14] was -0.346 and the “glycan array binding signal (z-score)” value [15] was 1.91. The “glycan array binding signal (z-score)” value [16] was -0.089, the “glycan array binding signal (z-score)” value [17] was -0.059 and the “glycan array binding signal (z-score)” value [18] was 3.05. The “glycan array binding signal (z-score)” value (Gal(b1-4)Glc6S) was 0.57, the “glycan array binding signal (z-score)” value [19] was -0.391 and the “glycan array binding signal (z-score)” value [20] was 3.1. For the same binder, the “glycan array binding signal (z-score)” value [21] was -0.174, the “glycan array binding signal (z-score)” value (Gal6P(b1-4)GlcNAc) was -0.424 and the “glycan array binding signal (z-score)” value (Gal6S(b1-3)GlcNAc) was -0.146. The “glycan array binding signal (z-score)” value (Gal6S(b1-4)Glc) was -0.106, the “glycan array binding signal (z-score)” value (GalNAc(a1-3)GalNAc) was -0.182 and the “glycan array binding signal (z-score)” value [22] was 4.3. The “glycan array binding signal (z-score)” value (GalNAc(b1-4)GlcNAc) was 7.59, the “glycan array binding signal (z-score)” value (GlcA(b1-3)GlcNAc) was -0.957 and the “glycan array binding signal (z-score)” value [23] was -0.46. The “glycan array binding signal (z-score)” value [24] was 0.28, the “glycan array binding signal (z-score)” value [25] was 0.057 and the “glycan array binding signal (z-score)” value [26] was -0.008. For the same binder, the “glycan array binding signal (z-score)” value (GlcNAc(b1-6)GalNAc) was 0.847, the “glycan array binding signal (z-score)” value [27] was -0.8 and the “glycan array binding signal (z-score)” value [28] was -0.435. For the same binder, the “glycan array binding signal (z-score)” value [29] was 0.446, the “glycan array binding signal (z-score)” value [30] was -0.305 and the “glycan array binding signal (z-score)” value [31] was 0.415. For the same binder, the “glycan array binding signal (z-score)” value [32] was -0.121, the “glycan array binding signal (z-score)” value [33] was 0.535 and the “glycan array binding signal (z-score)” value [34] was 0.639. For the same binder, the “glycan array binding signal (z-score)” value [35] was -0.732.
